# Experimental data published in US20250354175, “ATTP MV4-DERIVED SITE-SPECIFIC RECOMBINATION AND ITS USE FOR INTEGRATION OF SEQUENCE OF INTEREST” (INSTITUT NATIONAL DE RECHERCHE POUR L'AGRICULTURE, …, published 2025).
# Target: T1, mv4Int (369 aa integrase) (Lactobacillus delbrueckii bacteriophage …)
# T1 chain: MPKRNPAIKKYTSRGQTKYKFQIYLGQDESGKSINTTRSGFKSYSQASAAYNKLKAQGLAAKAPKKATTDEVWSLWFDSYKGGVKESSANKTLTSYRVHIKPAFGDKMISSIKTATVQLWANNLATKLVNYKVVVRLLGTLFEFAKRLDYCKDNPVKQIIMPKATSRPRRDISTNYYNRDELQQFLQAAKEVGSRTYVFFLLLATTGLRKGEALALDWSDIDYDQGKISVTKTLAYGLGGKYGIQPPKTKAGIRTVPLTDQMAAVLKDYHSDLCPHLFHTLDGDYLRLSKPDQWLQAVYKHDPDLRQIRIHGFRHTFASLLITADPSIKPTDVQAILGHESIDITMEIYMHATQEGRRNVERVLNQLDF
# Assay: cleavage_in_vitro; recombination with attP sharing same overlap
# Settings: tags: expressed from pET15b; label: Cy3; dsDNA, one strand shown
sequence,measurement,value
TCAAATAAGGTTTTCTCCTTAATAAGGTCAAATGGTATC,binding signal,15 fold decrease vs WT
